The whole screen tested about 2,300 compounds, of which about 350 (15%) were called active. A selection follows. Potency and affinity values are given separately. Unmarked numbers belong to inactive results. How the calls were made is not given here.
Assay: HepG2 cell cytotoxicity, dose response, cytotoxicity control for non-replicating M. tuberculosis project (AID 489018);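 further: HepG2 human liver cells; 100% = vehicle-treated cells and 0% = background signal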
Settings: series mostly up to 20 µM; viability: at the top concentration

| SMILES | viability |
| --- | --- |
| O=C(OCc1ccc(Cl)c(Cl)c1)c1ccccn1 | 115% |
| O=C(Nc1sc2c(c1C(=O)O)CCCCC2)c1ccccc1F | 99.9% |
| COc1ccccc1NC(=O)c1ccc([N+](=O)[O-])o1 | 73.8% |
| O=C(Nc1sc2c(c1C(=O)O)CCCC2)c1ccc(F)cc1 | 93.1% |
| O=C(c1ccc([N+](=O)[O-])o1)N1CCc2ccccc2C1 | 102% |
| COc1cc2c(cc1OC)CN(C(=O)c1ccc([N+](=O)[O-])o1)CC2 | 90.2% |
| CCOC(=O)COc1ccc2c3c(c(=O)oc2c1C)CCC3 | 112% |
| O=C(COC(=O)c1ccc(Cl)s1)c1ccc[nH]1 | 103% |
| COc1ccccc1OCCNC(=O)c1cc([N+](=O)[O-])cc([N+](=O)[O-])c1 | 102% |
| O=C(OCC(=O)N1CCN(c2ccccc2)CC1)c1ccc2ccccc2n1 | 100% |
| O=C(OCC(=O)c1c[nH]c2ccccc12)c1ccc([N+](=O)[O-])s1 | 96.6% |
| CCCCCC/C(=N/O)c1ccccn1 | 104% [at 5 µM] |
| c1ccc(-c2nc(NCCCn3ccnc3)c3ccccc3n2)cc1 | 75.7% |
| Cc1cccc2cc(C#N)c(NCCCn3ccnc3)nc12 | 95.8% |
| CC(C)OC(=O)c1cc(C(=O)c2cc(Cl)ccc2O)coc1=N | 91.3% |
| O=C1NN(c2ccccc2)C(=O)/C1=C/c1ccc(Sc2ccc(Cl)cc2)o1 | 100% |
| COC(=O)COc1ccc2c(-c3cccc([N+](=O)[O-])c3)cc(=O)oc2c1 | 106% |
| Cc1cc(NC(=O)c2cc([N+](=O)[O-])cc([N+](=O)[O-])c2)no1 | 110% |
| Cc1cc(C(=O)N/N=C/c2cccc(Cl)c2Cl)no1 | 105% |
| O=C(CCc1ccccc1)NC1C2CC3CC(C2)CC1C3 (stereo not drawn) | 105% |
| C/C(=N\NC(=O)CCc1ccccc1)C1C(=O)c2ccccc2C1=O | 91.1% [at 5 µM] |
| NC(=O)N/N=C\c1cc(Br)ccc1O | 92.2% |
| CN1CC(=O)NC1=NC(=O)C12CC3CC(CC(C3)C1)C2 | 96.6% |
| O=C(NNC(=O)c1cnccn1)c1ccc(Cl)c(Cl)c1 | 87.6% [at 5 µM] |
| Cn1cnc([N+](=O)[O-])c1Sc1ccc(Br)cc1 | 78.3% |
| CCc1ccc(N2CCN(CCNC(=O)Nc3ccc(OC)cc3)CC2)cc1 | 92.9% |

| SMILES | viability |
| --- | --- |
| O=C(OCc1cccc([N+](=O)[O-])c1)c1ccc2ccccc2n1 | 104% |
| O=c1c2c([N+](=O)[O-])cc([N+](=O)[O-])cc2nc2ccccn12 | 100% |
| CCOC(=O)C(=O)NC12CC3CC(CC(C3)C1)C2 | 84.6% |
| O=C(CCCOc1ccccc1)OCn1nnc2ccccc2c1=O | 110% |
| COc1ccc(NC(=O)Nc2ccc(O)c3ccccc23)cc1 | 102% [at 5 µM] |
| CCOc1ccc2ccccc2c1/C=N/NC(=O)c1ccncc1 | 94.8% |
| CCS(=O)(=O)c1ncc(Cl)c(C(=O)Nc2ccc(S(=O)(=O)N(C)c3ccccc3)cc2)n1 | 81.2% [at 5 µM] |
| CCOC(=O)c1c(NC(=O)COC(=O)c2ccccn2)sc2c1CCC2 | 114% |
| Clc1ccc(OCCOCCN2CCc3ccccc3C2)c(Cl)c1 | 94.3% [at 5 µM] |
| CC(C)OC(=O)C(C)Oc1ccc(C(=O)NCCc2ccccc2)cc1 (stereo not drawn) | 91.1% |
| CC1(C)OC(c2ccccc2)=C/C(=C\C=N\NC(=O)c2ccncc2)O1 | 91.1% |
| Cc1ccc2nc(N(CCCN(C)C)C(=O)c3ccc4c(c3)CCCC4)sc2c1 | 87.7% [at 5 µM] |
| CN(C)CCC(=O)N1c2ccccc2Sc2ccc(Cl)cc21 | 102% |
| CCc1ccc(OCC(=O)NNC(=O)c2cnccn2)c(Br)c1 | 98.8% |
| O=C(N/N=C\c1ccc(Cl)s1)C1COc2ccccc2O1 (stereo not drawn) | 97.2% [at 5 µM] |
| Clc1ccc(N=c2ssnc2Cl)nc1 | 96.6% |
| S=C1SCN(Cc2ccco2)CN1Cc1ccco1 | 90.5% |
| CN(C)S(=O)(=O)c1ccc(C(=O)Oc2ccccc2)cc1 | 91% |
| CCC(C)[C@H]1CN=C(N)N1CCc1cccc2ccccc12 (stereo partly drawn) | 85.5% |
| Cc1cc(-c2c(C)[nH]n(-c3ccccc3)c2=O)n[nH]1 | 72.7% |
| COc1ccc2oc(=O)c(/C(C)=N/NC(=O)c3ccncc3)cc2c1 | 104% |
| C/C(=N\Nc1nc2ccccc2nc1C)c1ccccc1O | 91.6% |
| N=c1oc2ccc(Cl)cc2cc1C(=O)NC1CCCCCC1 | 87.9% |
| O=C(Oc1ccc(F)cc1)c1ccc2c(=O)n3c(nc2c1)CCC3 | 96.7% |
| Cc1ccc(-c2nnc(SCC#CCOC(=O)c3ccco3)o2)cc1 | 104% |
| CCOC(=O)C1=C(C)C/C(=N\NC(=O)c2ccccc2O)CC1 | 81.2% |

| SMILES | viability |
| --- | --- |
| Cc1cc(C)nc(Sc2ncnc(N)c2[N+](=O)[O-])n1 | 80.1% |
| Oc1ccccc1-c1nnc(COc2ccccc2)o1 | 89.6% |
| CC(C)N1CCc2c(sc(NC(=O)CCS(=O)(=O)c3ccccc3)c2C#N)C1 | 104% |
| CNC(=O)COC(=O)c1ccc(-c2nc3ccccc3s2)s1 | 91.7% |
| CCCCNC(=O)Nc1nnc(-c2ccc(OCC)cc2)o1 | 100% |
| Cc1ccc(CCC(=O)Nc2ccc(C)c(C)c2)o1 | 97.3% |
| Cc1ccc(C(=O)Nc2nnc(C3=COCCO3)o2)cc1C | 87.5% |
| C/C(=C\C(=O)c1ccc(Br)cc1)NNC(=O)c1ccccc1 | 70.2% |
| Cc1n[nH]c(=S)n1/N=C/c1ccc(OCc2ccc(Cl)cc2Cl)cc1 | 103% |
| CC(C)(C)c1csc(NC(=O)c2ccccc2O)n1 | 82.3% |
| O=C(O)c1ccccc1-c1ccccc1C(=O)Nc1nc2ccccc2s1 | 105% [at 5 µM] |
| Cc1ccc2c(c1)C(=O)C(=O)N2CCCOc1ccccc1 | 108% |
| CCCn1c(NC(=O)c2ccc([N+](=O)[O-])o2)nc2ccccc21 | 91.1% |
| COC(=O)c1ccc(C(=O)NC2CCCc3c2cnn3-c2cc(F)cc(F)c2)nc1 (stereo not drawn) | 74% |
| O=C(COC(=O)c1cccc(C(F)(F)F)c1)NCc1ccccc1 | 99.9% |
| COC(=O)C1=C(C)N(CC2CC2)C(=NCc2cccc(Cl)c2)N[C@H]1c1ccccc1 | 76.5% |
| CCOC(=O)COc1cc(N)c(Cl)cc1Cl | 80.8% |
| CC(C)C1O/C(=N/C(=O)Nc2ccc(Cl)c(Cl)c2)NC1=O (stereo not drawn) | 95.4% |
| O=c1c2ccccc2sn1-c1ccccc1 | 93.9% |
| COC(=O)COc1ccc2cc(-c3ccc(OC)cc3)c(=O)oc2c1 | 105% |
| CC(C)(C)NC(=O)C(=O)NNC(=O)c1ccc(C(C)(C)C)cc1 | 88.5% |
| C#CCSc1nnc(-c2cccc3ccccc23)o1 | 85.7% |
| COc1ccc(OC(=O)CCc2c[nH]c3ccccc23)cc1 | 103% |
| N#Cc1ccc(COC(=O)CCc2c[nH]c3ccccc23)cc1 | 108% |
| O=C(COC(=O)CCc1c[nH]c2ccccc12)NCc1ccc(Cl)cc1 | 108% |
| O=C(COC(=O)CCc1c[nH]c2ccccc12)NCc1ccc2c(c1)OCO2 | 109% |

Reference: PubChem BioAssay AID489018 (Southern Research Specialized Biocontainment Screening …, 2010)
